Experimental data: the supplement of paper PMC4466140

Each binder was assayed against AgAbp1 (assay: SPOT peptide array binding signal intensity (averaged, normalized) (arbitrary units (background-subtracted, floor 0; scale differs between SH3 domains)); higher = stronger binding of the SH3 domain to the peptide).
Method in brief: (§1)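 E. coli BL21(DE3) was used to express GST-fused SH3 domains from four yeast species, which were then purified on glutathione Sepharose. These were incubated at 10 μg/ml in TBS-based blocking buffer overnight at 4°C on cellulose membranes carrying synthetic 15-mer peptides, in which cysteines were replaced by serines. Binding signal is the replicate average of normalized, background-subtracted spot intensity, in arbitrary units that differ between domains.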

Row | Binder | SPOT peptide array binding signal intensity
1 | RKNRAPPQRPRFNRE | 777

Each binder was assayed against AgBbc1 in the same assay as above.
Method in brief: as §1

Row | Binder | SPOT peptide array binding signal intensity
2 | RKNRAPPQRPRFNRE | 536

These binders were tested against AgBem1-D1 in the same assay as above.
Method in brief: as §1

Row | Binder | SPOT peptide array binding signal intensity
3 | RKNRAPPQRPRFNRE | 379

What follows are binders tested against AgBzz1-D1 in the same assay as above.
Method in brief: as §1

Row | Binder | SPOT peptide array binding signal intensity
4 | RKNRAPPQRPRFNRE | 248

Each binder was assayed against AgBzz1-D2 in the same assay as above.
Method in brief: as §1

Row | Binder | SPOT peptide array binding signal intensity
5 | RKNRAPPQRPRFNRE | 220

Each binder was assayed against AgCyk3 in the same assay as above.
Method in brief: as §1

Row | Binder | SPOT peptide array binding signal intensity
6 | RKNRAPPQRPRFNRE | 7

These binders were tested against AgFus1 in the same assay as above.
Method in brief: as §1

Row | Binder | SPOT peptide array binding signal intensity
7 | RKNRAPPQRPRFNRE | 404

What follows are binders tested against AgHof1 in the same assay as above.
Method in brief: as §1

Row | Binder | SPOT peptide array binding signal intensity
8 | RKNRAPPQRPRFNRE | 117

What follows are binders tested against AgHse1 in the same assay as above.
Method in brief: as §1

Row | Binder | SPOT peptide array binding signal intensity
9 | RKNRAPPQRPRFNRE | 469

What follows are binders tested against AgLsb1 in the same assay as above.
Method in brief: as §1

Row | Binder | SPOT peptide array binding signal intensity
10 | RKNRAPPQRPRFNRE | 267

The binders below were run against AgLsb4 in the same assay as above.
Method in brief: as §1

Row | Binder | SPOT peptide array binding signal intensity
11 | RKNRAPPQRPRFNRE | 71

Each binder was assayed against AgMyo5 in the same assay as above.
Method in brief: as §1

Row | Binder | SPOT peptide array binding signal intensity
12 | RKNRAPPQRPRFNRE | 2.5

The binders below were run against AgNbp2 in the same assay as above.
Method in brief: as §1

Row | Binder | SPOT peptide array binding signal intensity
13 | RKNRAPPQRPRFNRE | 1890

The binders below were run against AgRvs167 in the same assay as above.
Method in brief: as §1

Row | Binder | SPOT peptide array binding signal intensity
14 | RKNRAPPQRPRFNRE | 8.33

What follows are binders tested against AgSho1 in the same assay as above.
Method in brief: as §1

Row | Binder | SPOT peptide array binding signal intensity
15 | RKNRAPPQRPRFNRE | 47.5

The binders below were run against AgSla1-D1-D2 in the same assay as above.
Method in brief: as §1

Row | Binder | SPOT peptide array binding signal intensity
16 | RKNRAPPQRPRFNRE | 320

What follows are binders tested against AgSla1-D3 in the same assay as above.
Method in brief: as §1

Row | Binder | SPOT peptide array binding signal intensity
17 | RKNRAPPQRPRFNRE | 39.2

What follows are binders tested against CaAbp1-D1 in the same assay as above.
Method in brief: as §1

Row | Binder | SPOT peptide array binding signal intensity
18 | RKNRAPPQRPRFNRE | 976

Each binder was assayed against CaAbp1-D2 in the same assay as above.
Method in brief: as §1

Row | Binder | SPOT peptide array binding signal intensity
19 | RKNRAPPQRPRFNRE | 788

These binders were tested against CaBbc1 in the same assay as above.
Method in brief: as §1

Row | Binder | SPOT peptide array binding signal intensity
20 | RKNRAPPQRPRFNRE | 945

Each binder was assayed against CaBem1-D1 in the same assay as above.
Method in brief: as §1

Row | Binder | SPOT peptide array binding signal intensity
21 | RKNRAPPQRPRFNRE | 39

Each binder was assayed against CaBzz1-D1 in the same assay as above.
Method in brief: as §1

Row | Binder | SPOT peptide array binding signal intensity
22 | RKNRAPPQRPRFNRE | 2100

The binders below were run against CaBzz1-D2 in the same assay as above.
Method in brief: as §1

Row | Binder | SPOT peptide array binding signal intensity
23 | RKNRAPPQRPRFNRE | 1120

The binders below were run against CaCyk3 in the same assay as above.
Method in brief: as §1

Row | Binder | SPOT peptide array binding signal intensity
24 | RKNRAPPQRPRFNRE | 642

The binders below were run against CaFus1 in the same assay as above.
Method in brief: as §1

Row | Binder | SPOT peptide array binding signal intensity
25 | RKNRAPPQRPRFNRE | 706

What follows are binders tested against CaHof1 in the same assay as above.
Method in brief: as §1

Row | Binder | SPOT peptide array binding signal intensity
26 | RKNRAPPQRPRFNRE | 0.5

What follows are binders tested against CaHse1 in the same assay as above.
Method in brief: as §1

Row | Binder | SPOT peptide array binding signal intensity
27 | RKNRAPPQRPRFNRE | 89.8

Each binder was assayed against CaLsb1 in the same assay as above.
Method in brief: as §1

Row | Binder | SPOT peptide array binding signal intensity
28 | RKNRAPPQRPRFNRE | 7

Each binder was assayed against CaLsb4 in the same assay as above.
Method in brief: as §1

Row | Binder | SPOT peptide array binding signal intensity
29 | RKNRAPPQRPRFNRE | 646

These binders were tested against CaMyo5 in the same assay as above.
Method in brief: as §1

Row | Binder | SPOT peptide array binding signal intensity
30 | RKNRAPPQRPRFNRE | 9.25

Each binder was assayed against CaNbp2 in the same assay as above.
Method in brief: as §1

Row | Binder | SPOT peptide array binding signal intensity
31 | RKNRAPPQRPRFNRE | 1020

Each binder was assayed against CaRvs167 in the same assay as above.
Method in brief: as §1

Row | Binder | SPOT peptide array binding signal intensity
32 | RKNRAPPQRPRFNRE | 26.5

What follows are binders tested against CaRvs167-3 in the same assay as above.
Method in brief: as §1

Row | Binder | SPOT peptide array binding signal intensity
33 | RKNRAPPQRPRFNRE | 28.5

What follows are binders tested against CaSho1 in the same assay as above.
Method in brief: as §1

Row | Binder | SPOT peptide array binding signal intensity
34 | RKNRAPPQRPRFNRE | 117

Each binder was assayed against CaSla1-D1-D2 in the same assay as above.
Method in brief: as §1

Row | Binder | SPOT peptide array binding signal intensity
35 | RKNRAPPQRPRFNRE | 752

These binders were tested against CaSla1-D3 in the same assay as above.
Method in brief: as §1

Row | Binder | SPOT peptide array binding signal intensity
36 | RKNRAPPQRPRFNRE | 15

These binders were tested against ScAbp1 in the same assay as above.
Method in brief: as §1

Row | Binder | SPOT peptide array binding signal intensity
37 | RKNRAPPQRPRFNRE | 369

These binders were tested against ScBbc1 in the same assay as above.
Method in brief: as §1

Row | Binder | SPOT peptide array binding signal intensity
38 | RKNRAPPQRPRFNRE | 290

The binders below were run against ScBem1-D1 in the same assay as above.
Method in brief: as §1

Row | Binder | SPOT peptide array binding signal intensity
39 | RKNRAPPQRPRFNRE | 112

The binders below were run against ScBzz1-D1 in the same assay as above.
Method in brief: as §1

Row | Binder | SPOT peptide array binding signal intensity
40 | RKNRAPPQRPRFNRE | 46

The binders below were run against ScBzz1-D2 in the same assay as above.
Method in brief: as §1

Row | Binder | SPOT peptide array binding signal intensity
41 | RKNRAPPQRPRFNRE | 26

The binders below were run against ScCyk3 in the same assay as above.
Method in brief: as §1

Row | Binder | SPOT peptide array binding signal intensity
42 | RKNRAPPQRPRFNRE | 88

The binders below were run against ScFus1 in the same assay as above.
Method in brief: as §1

Row | Binder | SPOT peptide array binding signal intensity
43 | RKNRAPPQRPRFNRE | 209

The binders below were run against ScHof1 in the same assay as above.
Method in brief: as §1

Row | Binder | SPOT peptide array binding signal intensity
44 | RKNRAPPQRPRFNRE | 2.5

The binders below were run against ScHse1 in the same assay as above.
Method in brief: as §1

Row | Binder | SPOT peptide array binding signal intensity
45 | RKNRAPPQRPRFNRE | 761

These binders were tested against ScLsb1 in the same assay as above.
Method in brief: as §1

Row | Binder | SPOT peptide array binding signal intensity
46 | RKNRAPPQRPRFNRE | 162

Each binder was assayed against ScLsb2 in the same assay as above.
Method in brief: as §1

Row | Binder | SPOT peptide array binding signal intensity
47 | RKNRAPPQRPRFNRE | 196

Each binder was assayed against ScLsb3 in the same assay as above.
Method in brief: as §1

Row | Binder | SPOT peptide array binding signal intensity
48 | RKNRAPPQRPRFNRE | 622

Each binder was assayed against ScLsb4 in the same assay as above.
Method in brief: as §1

Row | Binder | SPOT peptide array binding signal intensity
49 | RKNRAPPQRPRFNRE | 34.5

Each binder was assayed against ScMyo3 in the same assay as above.
Method in brief: as §1

Row | Binder | SPOT peptide array binding signal intensity
50 | RKNRAPPQRPRFNRE | 8.5

What follows are binders tested against ScMyo5 in the same assay as above.
Method in brief: as §1

Row | Binder | SPOT peptide array binding signal intensity
51 | RKNRAPPQRPRFNRE | 10

Each binder was assayed against ScNbp2 in the same assay as above.
Method in brief: as §1

Row | Binder | SPOT peptide array binding signal intensity
52 | RKNRAPPQRPRFNRE | 4060

What follows are binders tested against ScPex13 in the same assay as above.
Method in brief: as §1

Row | Binder | SPOT peptide array binding signal intensity
53 | RKNRAPPQRPRFNRE | 128

Each binder was assayed against ScRvs167 in the same assay as above.
Method in brief: as §1

Row | Binder | SPOT peptide array binding signal intensity
54 | RKNRAPPQRPRFNRE | 192

Each binder was assayed against ScSho1 in the same assay as above.
Method in brief: as §1

Row | Binder | SPOT peptide array binding signal intensity
55 | RKNRAPPQRPRFNRE | 979

What follows are binders tested against ScSla1-D1-D2 in the same assay as above.
Method in brief: as §1

Row | Binder | SPOT peptide array binding signal intensity
56 | RKNRAPPQRPRFNRE | 1390

The binders below were run against ScSla1-D3 in the same assay as above.
Method in brief: as §1

Row | Binder | SPOT peptide array binding signal intensity
57 | RKNRAPPQRPRFNRE | 30.2

What follows are binders tested against SpAbp1-D1 in the same assay as above.
Method in brief: as §1

Row | Binder | SPOT peptide array binding signal intensity
58 | RKNRAPPQRPRFNRE | 634

What follows are binders tested against SpBbc1 in the same assay as above.
Method in brief: as §1

Row | Binder | SPOT peptide array binding signal intensity
59 | RKNRAPPQRPRFNRE | 25.5

The binders below were run against SpBzz1-D1 in the same assay as above.
Method in brief: as §1

Row | Binder | SPOT peptide array binding signal intensity
60 | RKNRAPPQRPRFNRE | 707
